# ± gives the standard deviation of the averaged measurements.
# Test system: E. coli BW25113 marRABp lux reporter
# Experiment: promoter activity interaction Z-score (Lux/OD deviation from empty-vector control); higher = stronger promoter induction by the compound
# Protocol: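 E. coli BW25113 (wild type or ΔmarA/ΔsoxS/Δrob) carrying pTU175 luxCDABE promoter reporters was grown in LB in 384-well plates at 37°C with each of 94 compounds at 4 two-fold concentrations, in biological duplicates. Luminescence and OD600 were read every 30 min for 12 h and integrated as AUC over 8 h (0-8 h WT, 1-9 h mutants). Lux AUC was divided by OD AUC; the interaction score is the residual of a Huber robust fit of each promoter against the empty-vector control, then Z-transformed per promoter.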
structure (smiles),measurement,setting,value
C/C=C/C/C=C/CCC(=O)[C@H]1O[C@H]1C(N)=O [Cerulenin],promoter activity interaction Z-score,"1.3 µg/ml, genetic background: wild type",-0.429 ± 0.45
same,promoter activity interaction Z-score,"1.3 µg/ml, genetic background: ΔmarA",-0.469 ± 0.27
same,promoter activity interaction Z-score,"1.3 µg/ml, genetic background: Δrob",-0.456 ± 0.13
same,promoter activity interaction Z-score,"1.3 µg/ml, genetic background: ΔsoxS",-0.416 ± 0.089
same,promoter activity interaction Z-score,"2.5 µg/ml, genetic background: wild type",-0.654 ± 0.29
same,promoter activity interaction Z-score,"2.5 µg/ml, genetic background: ΔmarA",-0.403 ± 0.076
same,promoter activity interaction Z-score,"2.5 µg/ml, genetic background: Δrob",-0.662 ± 0.091
same,promoter activity interaction Z-score,"2.5 µg/ml, genetic background: ΔsoxS",-0.444 ± 0.12
same,promoter activity interaction Z-score,"5 µg/ml, genetic background: wild type",-0.892 ± 0.19
same,promoter activity interaction Z-score,"5 µg/ml, genetic background: ΔmarA",-0.779 ± 0.41
same,promoter activity interaction Z-score,"5 µg/ml, genetic background: Δrob",-0.818 ± 0.011
same,promoter activity interaction Z-score,"5 µg/ml, genetic background: ΔsoxS",-0.796 ± 0.034
same,promoter activity interaction Z-score,"10 µg/ml, genetic background: wild type",-0.948 ± 0.37
same,promoter activity interaction Z-score,"10 µg/ml, genetic background: ΔmarA",-0.377 ± 0.77
same,promoter activity interaction Z-score,"10 µg/ml, genetic background: Δrob",-1.01 ± 0.028
same,promoter activity interaction Z-score,"10 µg/ml, genetic background: ΔsoxS",-0.994 ± 0.11
CCCCCCCCCCCCC[N+](C)(C)Cc1ccccc1 [Benzalkonium],promoter activity interaction Z-score,"1.9 µg/ml, genetic background: wild type",-0.577 ± 0.068
same,promoter activity interaction Z-score,"1.9 µg/ml, genetic background: ΔmarA",0.106 ± 0.047
same,promoter activity interaction Z-score,"1.9 µg/ml, genetic background: Δrob",-0.463 ± 0.11
same,promoter activity interaction Z-score,"1.9 µg/ml, genetic background: ΔsoxS",-0.158 ± 0.0077
same,promoter activity interaction Z-score,"3.7 µg/ml, genetic background: wild type",-0.168 ± 0.0038
same,promoter activity interaction Z-score,"3.7 µg/ml, genetic background: ΔmarA",-0.194 ± 0.23
same,promoter activity interaction Z-score,"3.7 µg/ml, genetic background: Δrob",-0.586 ± 0.14
same,promoter activity interaction Z-score,"3.7 µg/ml, genetic background: ΔsoxS",-0.214 ± 0.035
same,promoter activity interaction Z-score,"7.4 µg/ml, genetic background: wild type",-0.235 ± 0.61
same,promoter activity interaction Z-score,"7.4 µg/ml, genetic background: ΔmarA",-0.581 ± 0.057
same,promoter activity interaction Z-score,"7.4 µg/ml, genetic background: Δrob",-0.529 ± 0.065
same,promoter activity interaction Z-score,"7.4 µg/ml, genetic background: ΔsoxS",-0.255 ± 0.23
CC(=O)Oc1ccccc1C(=O)O [Acetylsalicylic acid],promoter activity interaction Z-score,"22.5 µg/ml, genetic background: wild type",0.161 ± 0.7
same,promoter activity interaction Z-score,"22.5 µg/ml, genetic background: ΔmarA",0.108 ± 0.13
same,promoter activity interaction Z-score,"22.5 µg/ml, genetic background: Δrob",0.479 ± 0.51
same,promoter activity interaction Z-score,"22.5 µg/ml, genetic background: ΔsoxS",0.261 ± 0.009
same,promoter activity interaction Z-score,"45 µg/ml, genetic background: wild type",0.512 ± 0.54
same,promoter activity interaction Z-score,"45 µg/ml, genetic background: ΔmarA",0.152 ± 0.14
same,promoter activity interaction Z-score,"45 µg/ml, genetic background: Δrob",0.623 ± 0.14
same,promoter activity interaction Z-score,"45 µg/ml, genetic background: ΔsoxS",0.318 ± 0.23
same,promoter activity interaction Z-score,"90.1 µg/ml, genetic background: wild type",0.0791 ± 0.33
same,promoter activity interaction Z-score,"90.1 µg/ml, genetic background: ΔmarA",-0.0396 ± 0.066
same,promoter activity interaction Z-score,"90.1 µg/ml, genetic background: Δrob",0.404 ± 0.071
same,promoter activity interaction Z-score,"90.1 µg/ml, genetic background: ΔsoxS",0.469 ± 0.2
same,promoter activity interaction Z-score,"180.2 µg/ml, genetic background: wild type",1.81 ± 0.28
same,promoter activity interaction Z-score,"180.2 µg/ml, genetic background: ΔmarA",1.65 ± 0.22
same,promoter activity interaction Z-score,"180.2 µg/ml, genetic background: Δrob",2.07 ± 0.099
same,promoter activity interaction Z-score,"180.2 µg/ml, genetic background: ΔsoxS",1.89 ± 0.43

# — the supplement of paper PMC12282887
